From the supplement of paper PMC11732987, “Enantioselective OTUD7B fragment discovery through chemoproteomics screening and high-throughput optimisation” (Communications Chemistry, 2025)

Columns and labels:
Experiment in all cases: log2 ratio of Biotin-Ahx-Ub-VS probe labelling (fragment/DMSO); higher = less target engagement (more negative = stronger competition), active = hit call of the paper (q ≤ 0.05, log2 ratio ≤ -1)
Conditions in all cases: compound concentration: 200 uM; treatment time: 3 h
USP34 = USP34 (UniProt Q70CQ2)
Outline: (§1)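 Triplicate samples of HEK293T lysate, 495 µg each, received fragment at 200 µM or vehicle for 3 h, followed by Biotin-Ahx-Ub-VS (0.5 µM final) for 1 h. After NeutrAvidin enrichment of labelled DUBs and LysC/trypsin digestion, peptides were run by diaPASEF LC-MS/MS. The values are average log2 fragment/vehicle ratios from global-median-normalised Spectronaut label-free quantities, tested by unpaired t-test on proteins having ≥2 unique peptides.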

USP36 = target: T1, USP36 (UniProt Q9P275)
T1 sequence (whole entry): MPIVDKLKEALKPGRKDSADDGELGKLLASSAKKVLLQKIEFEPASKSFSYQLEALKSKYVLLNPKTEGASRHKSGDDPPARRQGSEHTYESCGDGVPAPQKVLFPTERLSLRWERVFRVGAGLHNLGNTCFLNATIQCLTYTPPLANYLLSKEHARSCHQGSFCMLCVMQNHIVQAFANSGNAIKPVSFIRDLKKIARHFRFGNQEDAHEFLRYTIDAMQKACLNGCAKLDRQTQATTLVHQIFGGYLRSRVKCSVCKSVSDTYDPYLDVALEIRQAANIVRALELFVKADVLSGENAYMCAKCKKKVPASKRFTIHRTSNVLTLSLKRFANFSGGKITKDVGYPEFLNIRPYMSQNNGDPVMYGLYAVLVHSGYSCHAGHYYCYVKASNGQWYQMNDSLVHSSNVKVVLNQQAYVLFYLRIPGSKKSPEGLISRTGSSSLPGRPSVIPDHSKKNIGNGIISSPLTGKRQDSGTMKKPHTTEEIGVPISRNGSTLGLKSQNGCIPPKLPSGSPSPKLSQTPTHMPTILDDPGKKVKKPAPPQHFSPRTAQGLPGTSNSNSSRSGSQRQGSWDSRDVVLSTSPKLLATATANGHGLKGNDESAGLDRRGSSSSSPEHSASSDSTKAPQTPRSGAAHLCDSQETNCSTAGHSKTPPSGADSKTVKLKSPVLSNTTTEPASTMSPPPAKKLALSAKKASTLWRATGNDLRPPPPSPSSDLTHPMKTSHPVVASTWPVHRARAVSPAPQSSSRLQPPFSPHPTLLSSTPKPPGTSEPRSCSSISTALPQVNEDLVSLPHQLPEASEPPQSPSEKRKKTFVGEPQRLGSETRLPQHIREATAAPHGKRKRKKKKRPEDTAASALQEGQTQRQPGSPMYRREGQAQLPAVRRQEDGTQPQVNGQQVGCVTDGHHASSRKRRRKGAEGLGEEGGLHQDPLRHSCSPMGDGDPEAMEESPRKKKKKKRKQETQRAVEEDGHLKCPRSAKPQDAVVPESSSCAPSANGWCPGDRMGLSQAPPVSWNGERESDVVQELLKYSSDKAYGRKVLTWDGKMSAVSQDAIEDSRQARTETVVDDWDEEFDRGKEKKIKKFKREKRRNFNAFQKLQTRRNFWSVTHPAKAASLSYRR
Outline: as §1

USP38 = target: T2, USP38 (UniProt Q8NB14)
T2 sequence (whole entry): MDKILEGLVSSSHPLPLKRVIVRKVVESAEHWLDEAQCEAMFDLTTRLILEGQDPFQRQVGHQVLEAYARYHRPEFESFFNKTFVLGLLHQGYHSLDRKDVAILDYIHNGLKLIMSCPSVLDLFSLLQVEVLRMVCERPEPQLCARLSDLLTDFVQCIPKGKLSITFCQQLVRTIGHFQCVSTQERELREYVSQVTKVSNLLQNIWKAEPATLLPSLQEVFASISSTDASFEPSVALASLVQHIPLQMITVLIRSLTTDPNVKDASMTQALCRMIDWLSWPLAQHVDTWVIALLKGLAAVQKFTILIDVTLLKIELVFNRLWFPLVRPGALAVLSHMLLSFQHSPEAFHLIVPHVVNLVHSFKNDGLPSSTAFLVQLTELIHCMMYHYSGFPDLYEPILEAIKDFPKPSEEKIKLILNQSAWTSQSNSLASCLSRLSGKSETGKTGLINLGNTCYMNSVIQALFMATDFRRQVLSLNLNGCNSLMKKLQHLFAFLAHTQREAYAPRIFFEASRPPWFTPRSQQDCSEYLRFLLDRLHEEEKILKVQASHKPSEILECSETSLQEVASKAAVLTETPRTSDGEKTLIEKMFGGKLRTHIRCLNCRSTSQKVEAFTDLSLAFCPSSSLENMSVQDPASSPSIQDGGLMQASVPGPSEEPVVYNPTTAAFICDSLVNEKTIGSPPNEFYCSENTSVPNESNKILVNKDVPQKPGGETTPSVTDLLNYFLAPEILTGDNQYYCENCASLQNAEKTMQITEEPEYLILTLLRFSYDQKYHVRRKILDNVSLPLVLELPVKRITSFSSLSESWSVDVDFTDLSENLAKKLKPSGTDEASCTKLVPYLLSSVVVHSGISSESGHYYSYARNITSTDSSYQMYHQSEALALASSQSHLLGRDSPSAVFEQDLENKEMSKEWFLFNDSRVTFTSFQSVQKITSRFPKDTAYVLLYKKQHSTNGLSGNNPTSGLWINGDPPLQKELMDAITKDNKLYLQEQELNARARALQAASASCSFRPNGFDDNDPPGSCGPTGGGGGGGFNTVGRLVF
Outline: as §1

USP39 = target: T3, USP39 (UniProt Q53GS9)
T3 sequence (whole entry): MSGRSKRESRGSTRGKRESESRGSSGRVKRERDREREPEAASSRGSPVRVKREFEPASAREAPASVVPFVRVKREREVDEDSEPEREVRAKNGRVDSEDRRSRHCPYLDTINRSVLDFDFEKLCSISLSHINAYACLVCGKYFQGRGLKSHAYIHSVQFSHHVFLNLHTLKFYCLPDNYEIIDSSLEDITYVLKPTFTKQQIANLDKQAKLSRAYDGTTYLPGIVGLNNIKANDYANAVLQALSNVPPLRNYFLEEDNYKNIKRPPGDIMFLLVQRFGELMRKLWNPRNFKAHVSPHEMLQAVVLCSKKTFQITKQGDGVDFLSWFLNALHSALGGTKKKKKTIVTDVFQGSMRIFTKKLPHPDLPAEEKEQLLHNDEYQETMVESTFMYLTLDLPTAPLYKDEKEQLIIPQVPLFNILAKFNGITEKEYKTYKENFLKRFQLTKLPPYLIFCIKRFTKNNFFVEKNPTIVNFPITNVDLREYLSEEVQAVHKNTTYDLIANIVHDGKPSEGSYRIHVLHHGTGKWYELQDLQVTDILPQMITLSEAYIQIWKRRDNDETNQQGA
Outline: as §1

USP4 = target: T4, USP4 (UniProt Q13107)
T4 sequence (whole entry): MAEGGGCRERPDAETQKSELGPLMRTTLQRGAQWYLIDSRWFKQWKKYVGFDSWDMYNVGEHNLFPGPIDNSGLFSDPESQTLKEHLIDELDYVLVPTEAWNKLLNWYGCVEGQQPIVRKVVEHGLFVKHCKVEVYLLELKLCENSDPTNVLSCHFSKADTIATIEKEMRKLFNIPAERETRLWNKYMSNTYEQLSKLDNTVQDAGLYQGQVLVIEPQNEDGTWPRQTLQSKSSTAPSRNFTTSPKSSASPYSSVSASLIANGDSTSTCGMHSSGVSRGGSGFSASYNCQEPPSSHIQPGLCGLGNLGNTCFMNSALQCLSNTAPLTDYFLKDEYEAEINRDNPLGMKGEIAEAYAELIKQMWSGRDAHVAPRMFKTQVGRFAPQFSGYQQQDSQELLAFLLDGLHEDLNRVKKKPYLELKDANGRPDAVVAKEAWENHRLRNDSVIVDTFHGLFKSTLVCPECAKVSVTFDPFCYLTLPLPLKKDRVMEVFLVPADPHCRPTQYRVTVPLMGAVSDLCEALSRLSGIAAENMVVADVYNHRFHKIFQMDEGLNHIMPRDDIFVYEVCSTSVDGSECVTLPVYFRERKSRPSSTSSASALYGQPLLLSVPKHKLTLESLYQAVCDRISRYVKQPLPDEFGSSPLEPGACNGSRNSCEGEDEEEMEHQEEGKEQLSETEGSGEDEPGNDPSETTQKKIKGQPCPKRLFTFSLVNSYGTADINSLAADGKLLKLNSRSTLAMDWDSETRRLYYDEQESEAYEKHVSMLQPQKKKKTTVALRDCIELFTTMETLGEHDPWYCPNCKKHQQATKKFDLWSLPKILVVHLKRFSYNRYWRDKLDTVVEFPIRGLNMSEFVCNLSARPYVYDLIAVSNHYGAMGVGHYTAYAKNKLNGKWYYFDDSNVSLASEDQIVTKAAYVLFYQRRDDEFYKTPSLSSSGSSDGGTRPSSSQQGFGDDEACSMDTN
Outline: as §1

Measured: log2 ratio of Biotin-Ahx-Ub-VS probe labelling

USP34, sequence (Q70CQ2 whole entry, the tested form may be a part): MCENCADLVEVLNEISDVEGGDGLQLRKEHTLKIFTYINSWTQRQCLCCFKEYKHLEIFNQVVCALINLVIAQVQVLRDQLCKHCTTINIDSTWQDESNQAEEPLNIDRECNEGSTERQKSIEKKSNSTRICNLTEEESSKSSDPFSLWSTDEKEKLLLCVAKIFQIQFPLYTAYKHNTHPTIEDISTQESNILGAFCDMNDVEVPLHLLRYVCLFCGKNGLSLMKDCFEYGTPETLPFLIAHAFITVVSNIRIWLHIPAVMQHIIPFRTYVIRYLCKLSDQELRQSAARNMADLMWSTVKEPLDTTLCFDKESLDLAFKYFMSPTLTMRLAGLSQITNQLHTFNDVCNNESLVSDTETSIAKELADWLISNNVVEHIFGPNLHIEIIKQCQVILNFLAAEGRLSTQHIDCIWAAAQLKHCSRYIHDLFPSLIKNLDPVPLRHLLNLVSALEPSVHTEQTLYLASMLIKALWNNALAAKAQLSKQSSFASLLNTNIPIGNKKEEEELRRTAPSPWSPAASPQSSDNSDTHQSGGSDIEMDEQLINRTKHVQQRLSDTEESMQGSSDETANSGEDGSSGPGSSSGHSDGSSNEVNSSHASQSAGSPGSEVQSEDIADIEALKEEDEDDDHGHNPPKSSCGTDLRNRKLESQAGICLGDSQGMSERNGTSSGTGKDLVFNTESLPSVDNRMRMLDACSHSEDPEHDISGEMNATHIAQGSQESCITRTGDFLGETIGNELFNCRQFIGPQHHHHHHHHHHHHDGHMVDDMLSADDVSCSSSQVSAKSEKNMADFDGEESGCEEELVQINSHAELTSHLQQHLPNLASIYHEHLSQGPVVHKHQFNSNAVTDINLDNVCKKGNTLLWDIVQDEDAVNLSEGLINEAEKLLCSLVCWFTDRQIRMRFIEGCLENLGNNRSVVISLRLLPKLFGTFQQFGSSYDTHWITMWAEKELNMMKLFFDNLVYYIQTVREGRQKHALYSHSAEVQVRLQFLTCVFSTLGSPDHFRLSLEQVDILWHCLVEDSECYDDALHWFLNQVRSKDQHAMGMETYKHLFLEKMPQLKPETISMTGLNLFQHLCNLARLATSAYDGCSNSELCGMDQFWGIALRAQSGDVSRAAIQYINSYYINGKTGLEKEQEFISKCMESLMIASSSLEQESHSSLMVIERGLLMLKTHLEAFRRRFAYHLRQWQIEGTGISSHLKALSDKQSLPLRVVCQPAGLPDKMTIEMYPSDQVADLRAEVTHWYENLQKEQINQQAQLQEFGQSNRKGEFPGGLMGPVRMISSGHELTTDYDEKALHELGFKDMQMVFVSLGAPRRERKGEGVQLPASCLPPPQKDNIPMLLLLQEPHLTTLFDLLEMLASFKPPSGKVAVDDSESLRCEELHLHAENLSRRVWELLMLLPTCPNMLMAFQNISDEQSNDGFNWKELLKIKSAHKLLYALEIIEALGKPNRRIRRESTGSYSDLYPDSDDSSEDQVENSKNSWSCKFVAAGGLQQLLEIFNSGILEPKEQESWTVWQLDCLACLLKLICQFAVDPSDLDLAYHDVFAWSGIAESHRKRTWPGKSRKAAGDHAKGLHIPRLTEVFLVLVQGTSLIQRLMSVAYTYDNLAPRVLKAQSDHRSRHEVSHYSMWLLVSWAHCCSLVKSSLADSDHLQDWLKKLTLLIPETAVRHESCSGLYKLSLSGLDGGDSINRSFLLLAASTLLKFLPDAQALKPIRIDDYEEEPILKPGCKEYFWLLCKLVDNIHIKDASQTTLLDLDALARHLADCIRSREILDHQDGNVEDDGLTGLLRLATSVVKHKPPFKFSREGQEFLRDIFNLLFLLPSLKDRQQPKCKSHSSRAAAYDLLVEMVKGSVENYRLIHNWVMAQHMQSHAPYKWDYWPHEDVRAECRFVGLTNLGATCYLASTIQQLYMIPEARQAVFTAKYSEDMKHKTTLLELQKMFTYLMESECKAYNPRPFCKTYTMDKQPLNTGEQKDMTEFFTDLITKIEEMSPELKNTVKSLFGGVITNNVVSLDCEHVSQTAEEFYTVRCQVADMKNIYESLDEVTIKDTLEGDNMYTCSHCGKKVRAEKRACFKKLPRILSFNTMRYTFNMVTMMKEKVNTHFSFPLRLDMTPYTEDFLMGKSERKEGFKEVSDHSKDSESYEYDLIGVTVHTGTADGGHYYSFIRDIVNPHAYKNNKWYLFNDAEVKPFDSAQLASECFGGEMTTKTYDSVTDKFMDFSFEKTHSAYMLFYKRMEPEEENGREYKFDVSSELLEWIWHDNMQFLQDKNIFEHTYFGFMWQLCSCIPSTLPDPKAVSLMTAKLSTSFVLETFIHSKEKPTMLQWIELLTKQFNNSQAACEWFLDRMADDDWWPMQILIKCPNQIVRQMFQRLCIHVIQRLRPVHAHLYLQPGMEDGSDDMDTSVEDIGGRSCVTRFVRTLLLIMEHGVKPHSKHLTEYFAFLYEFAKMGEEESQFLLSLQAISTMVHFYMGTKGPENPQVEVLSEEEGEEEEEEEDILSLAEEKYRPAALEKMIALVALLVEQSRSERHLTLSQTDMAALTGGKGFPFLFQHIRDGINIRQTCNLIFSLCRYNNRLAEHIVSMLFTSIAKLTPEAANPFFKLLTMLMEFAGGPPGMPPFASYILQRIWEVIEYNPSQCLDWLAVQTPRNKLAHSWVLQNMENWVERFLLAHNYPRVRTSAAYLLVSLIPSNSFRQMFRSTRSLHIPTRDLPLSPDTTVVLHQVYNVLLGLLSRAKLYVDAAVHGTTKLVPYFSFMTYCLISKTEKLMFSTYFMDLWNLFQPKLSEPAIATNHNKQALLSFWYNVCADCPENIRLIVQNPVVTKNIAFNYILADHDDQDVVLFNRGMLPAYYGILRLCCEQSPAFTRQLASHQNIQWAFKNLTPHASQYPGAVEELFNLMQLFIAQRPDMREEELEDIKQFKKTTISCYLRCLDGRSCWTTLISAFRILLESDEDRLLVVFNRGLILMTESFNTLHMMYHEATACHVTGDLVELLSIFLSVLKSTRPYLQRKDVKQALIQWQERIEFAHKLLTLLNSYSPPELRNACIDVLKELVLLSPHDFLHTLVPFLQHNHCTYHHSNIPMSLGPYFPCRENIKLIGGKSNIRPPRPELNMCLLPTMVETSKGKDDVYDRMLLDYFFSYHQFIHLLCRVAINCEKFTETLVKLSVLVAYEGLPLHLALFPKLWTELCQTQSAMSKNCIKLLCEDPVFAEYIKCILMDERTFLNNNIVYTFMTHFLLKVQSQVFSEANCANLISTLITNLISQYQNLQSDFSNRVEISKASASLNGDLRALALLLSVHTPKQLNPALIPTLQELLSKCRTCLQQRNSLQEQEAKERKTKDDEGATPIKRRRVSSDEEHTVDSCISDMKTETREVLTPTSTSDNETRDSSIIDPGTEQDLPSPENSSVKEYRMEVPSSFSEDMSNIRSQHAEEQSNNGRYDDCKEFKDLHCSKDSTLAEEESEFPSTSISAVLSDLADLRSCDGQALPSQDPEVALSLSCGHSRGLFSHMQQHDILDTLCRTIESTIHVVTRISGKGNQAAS

Cl.O=C(CCl)N1CCn2ncc(O)c2C1
inactive: USP34 -0.237 | USP36 -0.037 | USP38 -0.188 | USP39 0.194 | USP4 -0.298
